For assay [1], the system named is Human papillomavirus type 1a protein E7 (residues 44-93). As to the kind of experiment: small molecules binding HPV E7 44-93 – biochemical, small-molecule microarray, residues 44-93, 635 nm fluorescence, primary screen (AID 1108).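 Further: E7 fragment applied at 1 µg/mL in TBST for 1 h at 4 C; score combines spot fluorescence with its signal to noise ratio.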 The note with it: fluorescence 635 nm, higher = more signal.
Assay [2] is described as follows: hepatitis C replication reporter changes, two-sided – Huh7 cells, luciferase reporter, HCV replication inhibitor project, primary screen (AID 1109).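 Further: huh7 hepatoma cells harbouring a luciferase neomycin HCV replicon reporter; luciferase luminescence as measure of HCV replicon replication; test concentration not given here.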 The note with it: Huh7 HCV replicon luciferase reporter, 48 h; higher = more signal. On the technique in general: A reporter such as luciferase makes a cellular process visible.
The target in assay [3] is Left-right determination factor 2 (Homo sapiens) (UniProt O00292). As to the kind of experiment: small molecules binding LEFTY2 protein – biochemical, small-molecule microarray, 635 nm fluorescence scan, primary screen (AID 1110). Conditions: higher = more signal.
The target of assay [4] is Calmodulin-1 (Homo sapiens) (UniProt P0DP23). Briefly: small molecules binding calmodulin-1 with EGTA – biochemical, small-molecule microarray, Cy5-labelled CALM1, profiling panel (AID 1111).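 Further: labelled calmodulin applied in Tris saline Tween buffer holding calcium plus EGTA and DTT.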 The note with it: Cy5-CALM1 binding fluorescence, higher = more signal.
For assay [5] the target is unchanged. Briefly: small molecules binding Ca-loaded calmodulin-1 – biochemical, small-molecule microarray, Cy5-labelled CALM1, plus calcium, artefact control for SMM control-protein annotation, profiling panel (AID 1112).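 Further: score merges spot fluorescence with signal to noise from triplicate slides.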 Conditions: Cy5-CALM1 binding fluorescence, higher = more signal.
A short description of assay [6]: probe aWnt5a binding to arrayed compounds – biochemical, biotinylated probe, 635/667 nm fluorescence, primary screen (AID 1113).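 Further: score merges 667 nm fluorescence intensity with signal-to-noise per printed feature.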 The note with it: small-molecule microarray, higher = more signal.
Assay [7] can be described thus: probe aShh binding to arrayed compounds – biochemical, biotinylated probe, 635/667 nm fluorescence, primary screen (AID 1114).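 Further: probe is biotin-labelled aShh protein from a stem cell growth factor screen; measures binding of labelled protein to compounds printed on the slide; score merges feature fluorescence at 667 nm with signal-to-noise.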 The note with it: small-molecule microarray, higher = more signal.
Assay [8] can be described thus: probe aNog binding to arrayed compounds – biochemical, biotinylated probe, 635/667 nm fluorescence, primary screen (AID 1115).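 Further: probe is biotinylated aNog protein used at 0.15 µg/mL for 1 h at 4 C; z-score combines 667 nm fluorescence of each spot with its signal to noise.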 The note with it: small-molecule microarray, higher = more signal.
Assay [9] has as its target Torsin-1A-interacting protein 1 (Homo sapiens) (UniProt Q5JTV8). As to the kind of experiment: compound microarray binding of lysate hLAP1 – cell lysate, small-molecule microarray, COS7 lysate, 635/667 nm fluorescence, primary screen (AID 1116). The note with it: 635 nm fluorescence, higher = more signal.
Assay [10] addresses Alpha-bungarotoxin (Bungarus multicinctus) (UniProt P60615). Briefly: compounds binding labelled alpha-BTX control protein – biochemical, small-molecule microarray, Alexa647 label, 635/667 nm fluorescence, artefact control for SMM control protein annotation, profiling panel (AID 1117). The note with it: alpha-BTX-A647 binding fluorescence, higher = more signal.
A further assay addresses Albumin (Bos taurus) (UniProt P02769). As to the kind of experiment: compounds binding labelled BSA control protein – biochemical, small-molecule microarray, Alexa647 label, 635/667 nm fluorescence, artefact control for SMM control protein annotation, profiling panel (AID 1118).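 Further: score merges 667 nm emission intensity and signal-to-noise per printed compound spot.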 The note with it: BSA-A647 binding, fluorescence 635 nm, higher = more signal.
Assay [11] can be described thus: probe aXIP binding to arrayed compounds – biochemical, NeuroSMM set, 635/667 nm fluorescence, primary screen (AID 1119).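 Further: probe is the protein aXip251-270 applied at 1 µg/mL to compound-printed slides; binding of probe to printed compounds measured as 667 nm fluorescence plus signal to noise.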 The note with it: small-molecule microarray, higher = more signal, called active from +8 up or from −8 down.
The nature of assay [12]: probe aNOTCH3 binding on compound microarray – biochemical, small-molecule microarray, 635/667 nm fluorescence, primary screen (AID 1120).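 Further: probe is a biotin-tagged antibody raised against NOTCH3 rather than NOTCH3 protein; score merges spot fluorescence near 667 nm with spot signal to noise.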 The note with it: higher = more signal.
Assay [13] in a line: probe aNOTCH2 binding on compound microarray – biochemical, small-molecule microarray, 635/667 nm fluorescence, primary screen (AID 1121).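 Further: score merges feature fluorescence read at 667 nm with its signal to noise.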 The note with it: higher = more signal.
Assay [14] deals with Carbonic anhydrase 2 (Homo sapiens) (UniProt P00918). Briefly: compounds binding carbonic anhydrase 2 – biochemical, small-molecule microarray, Alexa647-labelled CAII, profiling panel (AID 1122). The note with it: CAII-A647 binding fluorescence, higher = more signal.
Assay [15] is described as follows: COS7 lysate on small-molecule microarray, probe aHis, 635 nm (AID 1123).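 Further: z-score combines 667nm fluorescence intensity with signal-to-noise per printed compound spot.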 Conditions: COS7 cell lysate, fluorescence, higher = more signal.
Assay [16] can be described thus: probe aLAP1 signal on lysate-treated microarray – cell lysate, small-molecule microarray, COS7 lysate, primary screen (AID 1124).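 Further: lysate comes from COS7 cells expressing LAP1 and is applied at 0.3 µg/mL; score merges spot fluorescence near 667 nm with signal-to-noise over triplicate slides.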 The note with it: probe aLAP1, fluorescence, higher = more signal.
For the next assay, the system named is Sam68 (KHDRBS1). Briefly: compounds binding KHDRBS1 protein – biochemical, small-molecule microarray, 635 nm fluorescence, primary screen (AID 1125).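 Further: score merges 667 nm channel intensity with signal to noise over triplicate slides.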 Conditions: higher = more signal.
Assay [17] has as its system Chordin-like protein 2 (CHRDL2). As to the kind of experiment: compounds binding chordin-like 2 – biochemical, small-molecule microarray, 635 nm fluorescence, primary screen (AID 1126).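 Further: printed compound slides probed with Chrdl2 protein at 4 µg/mL for 1 h at 4 C; score merges 667 nm emission intensity with signal to noise over three replicate slides.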 The note with it: fluorescence 635 nm, higher = more signal.
The target in assay [18] is Concanavalin-A (Canavalia ensiformis) (UniProt P02866). As to the kind of experiment: compounds binding concanavalin A lectin – biochemical, small-molecule microarray, Alexa647 label, 635 nm, artefact control for SMM control protein annotation, primary screen (AID 1127).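 Further: z combines 667 nm emission intensity with signal-to-noise across three replicate slides.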 Conditions: ConA-A647 binding fluorescence, higher = more signal.

The source made the active and inactive calls.

Sequence of Torsin-1A-interacting protein 1 (Homo sapiens) (Q5JTV8 whole entry, looked up): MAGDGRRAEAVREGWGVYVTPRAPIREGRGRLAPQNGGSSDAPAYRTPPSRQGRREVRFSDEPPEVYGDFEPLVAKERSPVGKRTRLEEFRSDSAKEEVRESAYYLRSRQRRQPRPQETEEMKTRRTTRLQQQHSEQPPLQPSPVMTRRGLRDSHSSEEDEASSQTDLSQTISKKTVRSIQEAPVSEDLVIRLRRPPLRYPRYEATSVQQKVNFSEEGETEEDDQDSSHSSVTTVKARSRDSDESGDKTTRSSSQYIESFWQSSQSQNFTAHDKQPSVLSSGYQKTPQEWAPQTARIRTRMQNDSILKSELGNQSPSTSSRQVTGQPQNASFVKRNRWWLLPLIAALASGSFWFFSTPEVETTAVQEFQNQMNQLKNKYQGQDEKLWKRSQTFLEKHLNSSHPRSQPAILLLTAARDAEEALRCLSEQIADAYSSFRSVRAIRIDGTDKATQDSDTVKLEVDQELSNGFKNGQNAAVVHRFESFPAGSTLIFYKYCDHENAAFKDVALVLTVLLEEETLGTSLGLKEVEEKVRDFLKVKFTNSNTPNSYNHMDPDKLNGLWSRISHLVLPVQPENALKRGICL
Sequence of Concanavalin-A (Canavalia ensiformis) (P02866 whole entry, looked up): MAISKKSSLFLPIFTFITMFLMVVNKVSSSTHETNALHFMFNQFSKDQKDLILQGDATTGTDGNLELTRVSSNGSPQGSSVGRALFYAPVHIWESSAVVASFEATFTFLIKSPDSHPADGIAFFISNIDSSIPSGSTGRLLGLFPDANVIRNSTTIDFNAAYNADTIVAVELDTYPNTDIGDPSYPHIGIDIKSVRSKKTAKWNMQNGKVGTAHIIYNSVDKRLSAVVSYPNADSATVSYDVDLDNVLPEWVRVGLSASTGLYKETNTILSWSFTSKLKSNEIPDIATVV
Sequence of Alpha-bungarotoxin (Bungarus multicinctus) (P60615 whole entry, looked up): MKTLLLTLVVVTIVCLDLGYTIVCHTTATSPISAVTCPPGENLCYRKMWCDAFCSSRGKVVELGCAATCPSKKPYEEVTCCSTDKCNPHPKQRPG
Sequence of Albumin (Bos taurus) (P02769 whole entry, looked up): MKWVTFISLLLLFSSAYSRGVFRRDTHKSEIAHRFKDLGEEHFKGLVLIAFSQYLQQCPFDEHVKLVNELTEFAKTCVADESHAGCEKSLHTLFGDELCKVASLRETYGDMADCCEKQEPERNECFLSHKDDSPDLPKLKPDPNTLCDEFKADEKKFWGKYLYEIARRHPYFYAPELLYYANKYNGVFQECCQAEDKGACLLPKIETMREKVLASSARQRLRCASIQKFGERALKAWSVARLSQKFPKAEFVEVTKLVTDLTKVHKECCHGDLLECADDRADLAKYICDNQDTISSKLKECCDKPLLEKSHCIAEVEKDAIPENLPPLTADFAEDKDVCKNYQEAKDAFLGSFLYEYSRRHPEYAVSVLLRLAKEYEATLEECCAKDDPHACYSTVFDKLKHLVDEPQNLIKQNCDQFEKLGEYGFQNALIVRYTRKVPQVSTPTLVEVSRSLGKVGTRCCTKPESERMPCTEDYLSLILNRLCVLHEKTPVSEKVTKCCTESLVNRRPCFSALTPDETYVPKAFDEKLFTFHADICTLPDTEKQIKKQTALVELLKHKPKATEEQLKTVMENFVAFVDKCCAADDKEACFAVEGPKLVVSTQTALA
Sequence of Left-right determination factor 2 (Homo sapiens) (O00292 whole entry, looked up): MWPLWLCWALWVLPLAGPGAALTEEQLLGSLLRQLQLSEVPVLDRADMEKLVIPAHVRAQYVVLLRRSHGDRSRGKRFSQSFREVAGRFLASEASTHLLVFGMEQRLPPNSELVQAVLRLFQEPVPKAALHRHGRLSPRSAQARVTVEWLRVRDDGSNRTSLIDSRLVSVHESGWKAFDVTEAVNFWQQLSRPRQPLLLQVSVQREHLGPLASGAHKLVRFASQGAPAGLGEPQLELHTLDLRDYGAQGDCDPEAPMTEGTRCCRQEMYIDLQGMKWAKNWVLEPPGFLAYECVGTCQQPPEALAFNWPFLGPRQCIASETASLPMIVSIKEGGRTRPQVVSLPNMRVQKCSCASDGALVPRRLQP

Regarding `Cc1ccc(S[C@]2(C(=O)O)CC(=O)N(C(C)C)[C@@H]2c2ccc(CO)cc2)cc1`, the composite z-score in assay [1] is 0.253; in [3], -0.193; in [4], -0.0058; in [5], -0.529; in assay [6] it was -0.12; in assay [7], 0.216. Moreover, the composite z-score is -0.294 in assay [8]; 1.42 in assay [9]; 0.644 in assay [10]; 0.07 with Albumin (Bos taurus); -0.139 in assay [12]; -0.107 in assay [13]. Besides, the composite z-score in assay [14] was 0.648; in assay [15], -0.216; in assay [16], 1.14; in the assay on Sam68 (KHDRBS1), 0.462; in assay [17], -0.215; in assay [18] it was 0.394. This molecule had a z-score in assay [2] of -0.625. In [11], the composite Z-score was 0.264 (inactive).

For `O[C@@H](Cc1ccccc1)[C@@H](/C=C/C1CC1)NCc1cccc(Cl)c1`, the composite z-score was -0.597 in assay [1]; -1.4 in [3]; -0.863 in [4]; -0.133 in assay [5]; -0.197 in [6]; -0.206 in [7]. Further, the composite z-score in [8] was -0.402; in [9], -0.737; in assay [10] it was -0.801; in the assay with Albumin (Bos taurus) it was -0.0308; in assay [12] it was -0.272; in assay [13] it was -0.146. The composite z-score in assay [14] was -0.397; in assay [15] it was -0.266; in assay [16] it was -0.273; in the assay on Sam68 (KHDRBS1), -0.53; in [17] it was -1.11; in assay [18], -0.509. Further, the z-score in assay [2] was -4.47. Also, the composite Z-score in [11] was -0.515 (inactive).

Take `C=CC[C@]1(C(=O)NCc2ccccc2)N=C(c2ccc(OCCCO)cc2)O[C@H]1c1ccccc1CN=[N+]=[N-]`: the composite z-score was 1.42 in [1]; 0.13 in assay [3]; 0.764 in assay [4]; 0.358 in assay [5]; -0.001 in assay [6]; -0.0146 in [7]. The composite z-score is -0.516 in assay [8]; 0.854 in [9]; 0.361 in [10]; 0.183 in the assay with Albumin (Bos taurus); 0.367 in [12]; -0.104 in assay [13]. In addition, the composite z-score in assay [14] was 0.563; in assay [15], 0.935; in [16], 0.403; in the assay with Sam68 (KHDRBS1), 1.31; in [17], -0.329; in assay [18], 0.79. Besides, the z-score in assay [2] was -2.42. The composite Z-score in assay [11] is -0.451 (inactive).

Regarding `COCCCNC(=O)[C@@]1(CCS(=O)(=O)c2ccccc2)N=C(c2ccc(OCCCO)cc2)O[C@H]1c1ccccc1N=[N+]=[N-]`, the composite z-score in assay [1] is 1.48; in assay [3], 0.169; in assay [4], 1.55; in assay [5], 0.001; in [6] it was 0.127; in [7] it was 0.204. Moreover, the composite z-score in [8] was 1.36; in assay [9], 2.24; in assay [10], 1.67; in the assay with Albumin (Bos taurus) it was 0.955; in assay [12], 0.307; in [13], -0.0316. For the same molecule, the composite z-score in assay [14] was 0.695; in assay [15] it was 3.05; in [16], 0.743; with Sam68 (KHDRBS1) it was 1.3; in [17] it was -0.154; in assay [18], 1.07. The z-score in assay [2] was -1.6. Also, the composite Z-score in [11] is 0.164 (inactive).

With `NC(=O)NCC#Cc1ccc2c(c1)[C@]1(C(=O)N2)[C@H](C(=O)O)[C@H]2C(=O)O[C@H](c3ccccc3)[C@H](c3ccccc3)N2[C@@H]1c1ccc(O)cc1`, the composite z-score was 0.443 in [1]; -0.317 in assay [3]; 1.6 in assay [4]; 0.717 in assay [5]; 0.216 in assay [6]; 0.346 in [7]. The composite z-score turned out to be 1.61 in [8]; 0.412 in [9]; 1.5 in assay [10]; 0.424 in the assay with Albumin (Bos taurus); 0.207 in assay [12]; 0.314 in assay [13]. In addition, the composite z-score was 0.205 in assay [14]; 0.361 in assay [15]; -0.464 in assay [16]; 0.102 in the assay with Sam68 (KHDRBS1); 0.265 in assay [17]; 0.888 in assay [18]. In [2], this molecule registered a z-score of -0.539. The composite Z-score in [11] was 0.116 (inactive).

For the molecule `CCCC1(C(=O)OC)C=C2C(=C(c3ccccc3)C(=O)C2C)CN1` (stereo not given), the composite z-score is -0.719 in assay [1]; 0.0193 in [3]; 0.155 in [4]; -0.253 in assay [5]; -0.0203 in assay [6]; 0.108 in assay [7]. The composite z-score is 1.75 in assay [8]; 1.05 in [9]; 0.287 in assay [10]; -0.0235 with Albumin (Bos taurus); 0.0365 in assay [12]; 0.015 in assay [13]. Further, the composite z-score in [14] is 0.756; in assay [15] it was 1.51; in assay [16], 0.959; in the assay with Sam68 (KHDRBS1), 0.0707; in [17], 0.108; in assay [18], -1.13. The molecule also showed a z-score in assay [2] of -1.85. For the same molecule, the composite Z-score in [11] is 0.589 (inactive).

Turning to `O=C1N(CCS(=O)(=O)c2ccccc2)c2ccccc2[C@@H]2OC(c3ccc(OCCCO)cc3)=N[C@]12Cc1ccccc1`, the composite z-score in assay [1] was 1.34; in assay [3], 0.248; in assay [4] it was 0.835; in assay [5], -0.387; in assay [6], -0.124; in [7], -0.24. For the same molecule, the composite z-score in assay [8] is -0.12; in assay [9], 0.309; in assay [10] it was 1.32; with Albumin (Bos taurus), 0.484; in [12], 0.126; in [13], -0.0244. The composite z-score came to 0.391 in [14]; 0.898 in [15]; 0.474 in assay [16]; 1.3 with Sam68 (KHDRBS1); 0.837 in assay [17]; 1.12 in [18]. The same molecule had a z-score in [2] of -1.94. Besides, the composite Z-score in assay [11] is -0.209 (inactive).

Regarding `O=C1[C@H]2C=C(Br)[C@H](C[C@@H]2OCCCCCCO)[C@@]12CO2`, the composite z-score is -1.01 in assay [1]; -0.057 in assay [3]; -0.714 in assay [4]; -1.44 in assay [5]; -0.006 in assay [6]; -0.106 in assay [7]. The composite z-score was -0.234 in [8]; 0.0589 in [9]; -1.17 in assay [10]; -0.699 in the assay with Albumin (Bos taurus); 0.265 in [12]; -0.0064 in assay [13]. In addition, the composite z-score in assay [14] was -0.382; in assay [15] it was -0.469; in assay [16], 0.206; in the assay on Sam68 (KHDRBS1), -0.733; in assay [17], 0.0547; in [18], -1.57. The molecule also displayed a z-score in assay [2] of -3.2. The composite Z-score in assay [11] was 0.926 (inactive).

Source of the values: PubChem BioAssay.
